Test results as given in PubChem BioAssay (Tox21).
Inconclusive results are not listed. A call without a number means that no potency is given here. Unmarked numbers belong to inactive results. Activity calls are given as the source filed them. The call rests on the fitted dose curve.

Target: 5-hydroxytryptamine receptor 2A (Homo sapiens) (UniProt P28223)
Assay: 5-hydroxytryptamine receptor 2A (HTR2A) small molecule antagonists, cell-based qHTS assay (AID 1963586); further: nearly all actives have a fitted effect of over 45% in size
Summary of the method: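 Antagonist-mode intracellular calcium assay: DOI (4 nM) added after 5 min compound pre-incubation at room temperature to dye-loaded HTR2A-CHO cells. Fluorescence followed for 3 min, sampled every second.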
Potency means the concentration at half of the fitted maximal effect.

Sequence of 5-hydroxytryptamine receptor 2A (Homo sapiens) (P28223 whole entry, looked up): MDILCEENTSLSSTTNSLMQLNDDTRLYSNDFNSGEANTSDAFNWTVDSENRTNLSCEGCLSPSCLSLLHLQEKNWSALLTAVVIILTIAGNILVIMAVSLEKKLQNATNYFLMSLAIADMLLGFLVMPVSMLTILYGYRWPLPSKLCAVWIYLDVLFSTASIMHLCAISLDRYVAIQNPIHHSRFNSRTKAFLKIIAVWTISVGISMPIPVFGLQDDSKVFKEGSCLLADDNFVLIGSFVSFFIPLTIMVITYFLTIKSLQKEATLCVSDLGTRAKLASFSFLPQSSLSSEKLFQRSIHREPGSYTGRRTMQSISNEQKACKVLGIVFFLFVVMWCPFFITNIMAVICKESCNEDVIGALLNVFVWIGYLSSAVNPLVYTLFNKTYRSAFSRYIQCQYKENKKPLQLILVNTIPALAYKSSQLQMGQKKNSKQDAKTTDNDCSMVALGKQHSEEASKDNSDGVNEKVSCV

Row | SMILES | Potency | activity, negative = inhibition
1 | COc1ccccc1OCC(O)CN1CCN(CC(=O)Nc2c(C)cccc2C)CC1 (stereo not drawn) | inactive | 
2 | O=C(O)CCC(=O)c1ccc(-c2ccccc2)cc1 | inactive | 
3 | O=C1[C@H](CC[C@H](O)c2ccc(F)cc2)[C@@H](c2ccc(O)cc2)N1c1ccc(F)cc1 | inactive | 
4 | CC(=O)c1c(C)cc(C(C)(C)C)cc1C | inactive | 
5 | O=CC(=O)c1ccccc1 | inactive | 
6 | CCCCCCOC(=O)CCCCC | inactive | 
7 | CC(C)CCOC(=O)CC(C)C | inactive | 
8 | CCc1nccnc1CC |  | -8.77% [at 12.7 µM]
9 | CC(=O)OCC[N+](C)(C)C | inactive | 
10 | Cn1c(N)c(N=O)c(=O)n(C)c1=O | inactive | 
11 | CC(C(O)c1ccc(O)cc1)N1CCC(Cc2ccccc2)CC1 (stereo not drawn) | 16.3 µM (active) | 
12 | CC(C)NCC(O)c1ccc2ccccc2c1 (stereo not drawn) | inactive | 
13 | O=C1c2ccccc2C(=O)C1c1ccc(Br)cc1 | inactive | 
14 | NC(=O)Nc1ccc(Cl)c(Cl)c1 | inactive | 
15 | CCCCC(=O)O[C@]1(C(=O)CO)CC[C@H]2[C@@H]3CCC4=CC(=O)CC[C@]4(C)[C@H]3[C@@H](O)C[C@@]21C | inactive | 
16 | Cc1ccc2oc(CN(Cc3ccccc3)C(=O)Nc3c(F)cc(F)cc3F)c(-c3ccc(Cl)cc3)c2c1 | inactive | 
17 | Nc1ncnc2c1ncn2[C@H]1CC[C@@H](CO)O1 | inactive | 
18 | OC1CCCc2ccccc21 (stereo not drawn) | inactive | 
19 | CCC(C)N(C)C(=O)c1cc2ccccc2c(-c2ccccc2Cl)n1 (stereo not drawn) | inactive | 

Row | SMILES | Potency | activity, negative = inhibition
20 | CN1CCN(CC(=O)N2c3ccccc3C(=O)Nc3cccnc32)CC1 |  | 57.8% [at 5.62 µM]
21 | COc1ccccc1Oc1c(NS(=O)(=O)c2ccc(C(C)(C)C)cc2)nc(-c2ncccn2)nc1OCCO | inactive | 
22 | CO/N=C(\C(=O)O)c1csc(NC(=O)CCl)n1 | inactive | 
23 | C=C(C)C(=O)OCCOCC | inactive | 
24 | C=COCC1CCC(CO)CC1 (stereo not drawn) | inactive | 
25 | CCCCN(C)C | inactive | 
26 | O=C(O)c1cc(Cl)cc([N+](=O)[O-])c1Cl | inactive | 
27 | Clc1nnc(Cl)c2ccccc12 | inactive | 
28 | CCCCCCCCCCCCC | inactive | 
29 | Cn1c(=O)cc(Oc2ccc(F)cc2F)c2cnc(NCC(C)(C)O)nc21 | inactive | 
30 | Nc1cc(S(=O)(=O)O)ccc1O | inactive | 
31 | CCCCCN(CCCOC)C(=O)C(CCC(=O)O)NC(=O)c1ccc(Cl)c(Cl)c1 (stereo not drawn) | inactive | 
32 | CCCCCCCCc1ccc(S(=O)(=O)O)cc1 | inactive | 
33 | Cc1ccc2c(c1)C(=O)c1ccccc1C2=O | inactive | 
34 | CCCCCOC(=O)CCCC | inactive | 
35 | CSc1nc(NC2CC2)nc(NC(C)(C)C)n1 | inactive | 
36 | OCCCCC(O)CO (stereo not drawn) | inactive | 
37 | Oc1cccc2cc3cccc(O)c3c(O)c12 | inactive | 
38 | CCCCOCCOC(=O)COc1ccc(Cl)cc1Cl | inactive | 
